Laboratory results: PubChem BioAssay (Tox21)
Several values for one entry are separate records, joined by “and”; a condition that tells them apart may be missing. Equal values may be shown once. Values without a mark were called inactive. Inconclusive results are not listed. A call without a number means that no potency is given here. Activity calls are given as the source filed them. Unless noted, the call rests on the fitted dose curve; in most records, active means well fitted curve in the direction sought with a large enough effect in the repeat runs; inconclusive means weak or mixed curves; inactive means no such curve, though single readings can be large; an effect the other way counts as inactive or inconclusive.

Assays:
[1] = qHTS assay to identify small molecule agonists of H2AX (AID 1224845; active means well fitted activation curve with a large enough effect in the signal ratio in the repeat runs, not every such curve was filed as active; the % refers to the signal ratio)
How it was run: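 Wild-type CHO-K1 cells plated overnight, then exposed 3 hr at 37C to compounds at 15 concentrations (0.76% DMSO). Lysed, then HTRF anti-pH2AX(S139)-cryptate/anti-H2AX-d2 detection after 24 hr at room temperature; emissions 665 and 620 nm.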

[2] = qHTS assay to identify small molecule agonists of the hypoxia (HIF-1) signaling pathway (AID 1224846; active means well fitted activation curve with a large enough effect in the signal ratio in the repeat runs, not every such curve was filed as active; the % refers to the signal ratio)
How it was run: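 ME-180 HRE-bla reporter cells; compounds in DMSO, 17 h at 37C; read-out beta-lactamase via CCF4-AM FRET.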

[3] = qHTS assay to identify small molecule agonists of H2AX - cell viability counter screen (AID 1224847; calls by dose curve; further: top concentration of the series differs between compounds; nearly all actives have a fitted effect of over 30% in size)
How it was run: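 After overnight plating of 1000 CHO-K1 cells per well, a 15-concentration compound series was applied for 3 hr at 37C. Luminescence from CellTiter-Glo, read following 30 min at room temperature, reflected cell viability.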

[4] = qHTS RealTime-Glo MT Cell Viability Assay in HepG2 cells - 24 hour (AID 1224867); further: nearly all actives have a fitted effect of over 50% in size
How it was run: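 Cell number in HepG2 cultures estimated from NanoLuc luminescence generated by metabolic reduction of a prosubstrate by living cells. The homogeneous, nonlytic format allowed repeated reads at 0, 8, 16, 24, 32 and 40 h of compound exposure.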

[5] = qHTS RealTime-Glo MT Cell Viability Assay in HEK293 cells - 32 hour (AID 1224868); further: top concentration of the series differs between compounds; nearly all actives have a fitted effect of over 50% in size
How it was run: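 Homogeneous bioluminescent viability format in HEK293 cells (600 cells/well). Following 5 h at 37 C/5% CO2, 23 nL compound was pintooled; the signal was measured repeatedly during 40 h incubation.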

[6] = A CellTox Green Cytotoxicity Assay to monitor cytotoxicity in HEK293 cells - 0 hour (AID 1224869); further: nearly all actives have a fitted effect of over 50% in size
How it was run: (§1)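 Real-time, in one plate: 600 HEK293 cells/well with dead-cell DNA dye, pinned compound after 5 h, 37 C incubation over 40 h; viable cells give no appreciable fluorescence.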

[7] = qHTS RealTime-Glo MT Cell Viability Assay in HepG2 cells - 40 hour (AID 1224870); further: nearly all actives have a fitted effect of over 50% in size; further: potency means the concentration at half of the fitted maximal effect
How it was run: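 HepG2 cells mixed with RealTime-Glo MT reagents (NanoLuc plus cell-permeant prosubstrate) were seeded at 600 cells/well, incubated 5 h at 37 C/5% CO2, then pinned with compounds in DMSO; nonlytic luminescence tracked viability during 40 h treatment.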

[8] = A CellTox Green Cytotoxicity Assay to monitor cytotoxicity in HEK293 cells - 40 hour (AID 1224871); further: nearly all actives have a fitted effect of over 45% in size; further: potency means the concentration at half of the fitted maximal effect
How it was run: as §1

[9] = qHTS assay to identify small molecule antagonists of the estrogen related receptor (ERR) signaling pathway from Tox21 library (AID 1224848); further: nearly all actives have a fitted effect of over 50% in size
How it was run: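 Tox21 10K compounds in DMSO tested for ERR pathway antagonism in NTP's ERR cell line; 18 h, 37 C exposure; ONE-Glo luminescence.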

[10] = qHTS assay to identify small molecule agonists of the estrogen related receptor (ERR) signaling pathway from Tox21 library (AID 1224849; calls by dose curve; further: nearly all actives have a fitted effect of over 15% in size); conditions: ERR reporter cell line, ONE-Glo luciferase, 18 h
How it was run: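 Luciferase activity in ERR pathway reporter cells served as the agonist readout; exposure lasted 18 h at 37 C, with ONE-Glo detection after 30 min at room temperature.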

| SMILES | Potency [1] | Potency [2] | Potency [3] | Potency [4] | Potency [5] | Potency [6] | Potency [7] | Potency [8] | Potency [9] | activity change, positive = activation ([10]; at 92.4 µM (top of the series)) | activity change, positive = activation ([10]; at 42.5 µM (top of the series)) |
| --- | --- | --- | --- | --- | --- | --- | --- | --- | --- | --- | --- |
| C=Cc1ccccc1C=C | inactive | inactive | inactive | inactive | inactive | inactive | inactive | inactive |  |  |  |
| CCC(=O)C(=O)CC | inactive | inactive | inactive | inactive |  | inactive | inactive | inactive | inactive | -15.7% |  |
| CN(C)Cc1cc(C(C)(C)C)c(O)c(C(C)(C)C)c1 | inactive | inactive | inactive | inactive | inactive | inactive | inactive | inactive |  | -28.5% |  |
| COc1cc(/C=C/c2ccccc2)oc(=O)c1 | inactive | inactive | inactive | inactive |  |  | inactive | inactive | inactive | 36.4% (active) |  |
| CCCCOC(=O)CC | inactive | inactive | inactive | inactive | inactive | inactive | inactive | inactive |  |  |  |
| Cc1ccc(C(C)C)cc2c(C)ccc1-2 | inactive | inactive | inactive | inactive |  |  | inactive | inactive | inactive |  | -2.57% |
| O=[N+]([O-])c1ccc(F)c(Cl)c1 | inactive | inactive | inactive | inactive | inactive | inactive | inactive | inactive |  |  |  |
| CCN(CCN)c1cccc(C)c1 | inactive | inactive | inactive | inactive | inactive | inactive | inactive | inactive |  | -29% and -22.9% |  |
| CCC(=O)OC(=O)CC | inactive | inactive | inactive | inactive | inactive | inactive | inactive | inactive |  |  |  |
| CC[N+](CC)(CC)CCOC(=O)C(C1CCCC1)C1CCCC1 | inactive | inactive | inactive | inactive |  | inactive | inactive | inactive |  |  | -21.2% |
| CCCCCCCC/C=C\CCCCCCCCN | inactive | inactive | inactive |  |  | inactive |  | 23.9 µM (active) | inactive |  | -2.95% |
| OC1CCCc2ccccc21 (configuration not stated) | inactive | inactive | inactive | inactive | inactive | inactive | inactive | inactive |  |  |  |
| O=C(Oc1ccccc1)Oc1ccccc1 | inactive | inactive | inactive |  | inactive | inactive | 34.5 µM (active) | inactive | inactive | -11.4% |  |
